BJeLR viability = BJeLR cell viability loss; BJeLR (HRASV12) viability, CellTiter-Glo ATP luminescence, 48 h; inhibition, % (no concentration beside the values); AID 1554; hit rate 0.17% among 300,000; in the data active = inhibition above about 50%
FBA Mtb inh = inhibitors of M. tuberculosis fructose-bisphosphate aldolase; P9WQA3; purified M. tuberculosis FBA, fluorescence read-out; inhibition, % at 1 µM; hit rate 2.3% among 360,000; in the data active = inhibition above about 27%;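 note: 0% = vehicle and 100% = reference inhibitor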
Target sequence (P9WQA3 whole entry, looked up): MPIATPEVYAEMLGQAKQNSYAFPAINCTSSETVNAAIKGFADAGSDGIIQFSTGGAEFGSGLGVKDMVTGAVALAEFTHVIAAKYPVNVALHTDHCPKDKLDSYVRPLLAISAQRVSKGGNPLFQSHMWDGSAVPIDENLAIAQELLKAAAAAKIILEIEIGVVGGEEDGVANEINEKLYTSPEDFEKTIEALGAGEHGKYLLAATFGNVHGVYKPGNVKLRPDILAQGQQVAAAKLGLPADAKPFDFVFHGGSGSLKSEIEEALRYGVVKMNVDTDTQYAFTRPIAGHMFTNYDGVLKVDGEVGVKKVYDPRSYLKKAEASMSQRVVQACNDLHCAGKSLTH
GDH-TPI inh = inhibits GDH-TPI coupling enzymes, artifact for Mtb FBA screen. GDH-TPI coupled enzyme counterscreen, NADH absorbance. inhibition, % at 4.8 µM. hit rate 1.2% among 360,000; in the data active = inhibition above about 30%;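 note: 0% = DMSO wells and 100% = wells lacking the enzyme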
PrP UTR inh = inhibition of PrP 5' UTR reporter expression | cell-based PrP 5' UTR mRNA reporter, plate reader | inhibition, % (test concentration not listed) | hit rate 0.35% among 340,000 | AID 488862; in the data active = inhibition above about 52%; note: 0 = median of the neutral control wells
PrPC surface inh = inhibitors of human cell surface prion protein PrPC; inhibition, % at 13.8 µM; TR-FRET read-out; AID 720596; P04156; hit rate 0.43% among 370,000; in the data active = inhibition above about 24%; note: 0% = median of the test wells and 100% = reference compound wells
PfHsp40 rescue = compounds rescuing yeast from Plasmodium falciparum HSP40 toxicity; S. cerevisiae expressing PfHsp40, growth rescue, ATP luminescence; growth rescue, % at 12.5 µM; hit rate 0.68% among 340,000; in the data active = growth rescue above about 28%, passing the limit was not always enough;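 note: yeast W303a lacking pdr1 and pdr3 grown in galactose medium; growth measured after three days at 30 °C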
PrP UTR cherry = prion 5' UTR mRNA inhibition, cherry-pick retest | inhibition, % at 2.5 µM | shares compounds with PrP UTR inh | cell-based prion protein 5' UTR reporter, plate reader | AID 504592 | hit rate 48% among 1,100; in the data active = inhibition above about 54%
An asterisk follows results filed as active; ? = inconclusive; . = not tested or not shown. Compounds with a hit are over-represented: about 4.5% of the library has one in this group of screens.

SMILES | BJeLR viability | FBA Mtb inh | GDH-TPI inh | PrP UTR inh | PrPC surface inh | PfHsp40 rescue | PrP UTR cherry
CCN1C(=O)[C@H]2[C@H]3CN=C(SCC4CC4)N3[C@@](Cc3ccccc3)(C(=O)OC)[C@H]2C1=O | . | 1.1 | 0.0 | 64.4* | -7.9 | -1.9 | -1.1
O=C(CN1C(=O)CCSc2ccccc21)Nc1ccc(F)cc1F | . | . | . | . | -2.9 | . | .
C[C@@H]1COc2cccc(NC3CC3)c2S(=O)(=O)N1 | . | . | . | . | 4.5 | . | .
CC(=O)NNC(=O)CN1C(=O)/C(=C/c2ccccc2)SC1=S | -3.3 | -1.9 | 26.6 | -22.7 | 2.5 | -1.7 | .
COc1ccc(-n2ncc3c(SCC(=O)N4CCN(c5ccccc5OC)CC4)ncnc32)cc1 | 1.0 | -2.5 | 18.7 | 63.7* | 7.8 | 0.3 | -26.4
O=C(COc1ccccc1F)Nc1nnc(-c2ccncc2)s1 | -0.2 | 11.1 | 13.7 | -13.3 | 3.3 | 11.5 | .
Cc1nnc(SCC(=O)c2c(N)n(Cc3ccccc3)c(=O)n(C)c2=O)n1C | 0.8 | 1.6 | 7.3 | -6.4 | 2.1 | -0.2 | .
Cc1nc2ccc(NC(=O)c3ccc(F)cc3Cl)cc2c(=O)[nH]1 | . | . | . | . | -3.1 | . | .
OC(c1ccc(Cl)c(F)c1)c1ncc(-c2cccc3ccccc23)[nH]1 (stereo not given) | . | 19.8 | 3.1 | . | -2.7 | . | .
CC(=O)c1cc(-c2cc(C(F)(F)F)cc(C(F)(F)F)c2)c(=O)n2c1CCC2 | . | . | . | . | -3.9 | . | .
C[C@H]1[C@@H](OC(=O)NCCc2ccccc2)CC[C@@]23CCCN2C(=O)CCC[C@@H]13 | . | . | . | . | -9.4 | . | .
CN(CC(=O)Nc1cccc(F)c1)CC(=O)N(C)CC(=O)Nc1ccccc1Br | . | -1.1 | 9.3 | 90.9* | -5.2 | -1.5 | -29.6
COC(=O)[C@]12C[C@H](CC(=O)N3CCN(C(=O)C4CC4)CC3)C(=O)N(CCc3ccc(OC)c(OC)c3)C1=C[C@H](COCc1ccccc1)O[C@@H]2C | . | . | . | . | 0.8 | . | .
Cc1cc(C(=O)COC(=O)C2=COCCO2)c(C)n1-c1ccccc1 | . | -2.7 | 0.9 | 81.6* | 6.5 | -0.4 | 85.6*
C=CCNC(=O)CSc1nc2c(c(=O)[nH]1)CCCC2 | . | . | . | . | -8.4 | . | .
COc1cccc2c1C(=O)c1c(O)c3c(c(O)c1C2=O)C[C@@](O)(C(=O)CO)C[C@@H]3O[C@H]1C[C@H](N)[C@H](O)[C@H](C)O1 | 75.5* | -7.7 | 7.8 | 88.5* | -27.9 | 146.1* | 92.5*
Cc1ccc(/C=N\NC(=O)CN2CCN(S(=O)(=O)c3ccc(Br)cc3)CC2)s1 | . | . | . | . | -4.4 | . | .
O=C(Oc1ccccc1/C=C\C(=O)c1cc2ccccc2o1)c1ccccc1 | 5.1 | 0.0 | 7.4 | -100.2 | -11.5 | 0.2 | .
CC1(C)CC[C@]2(C(=O)n3ccnc3)CC[C@]3(C)[C@H](C(=O)C=C4[C@@]5(C)C=C(C#N)C(=O)C(C)(C)[C@@H]5CC[C@]43C)[C@@H]2C1 | . | 0.1 | 4.1 | 94.5* | 4.8 | -1.7 | 97.0*
COCCn1c(C)cc(C(=O)COC(=O)c2ccccc2Br)c1C | -2.4 | -2.4 | -1.3 | 72.6* | 0.6 | -1.1 | 71.3*
Cc1coc2cc3oc(=O)c4c(c3cc12)CCCC4 | -3.8 | 17.6 | 22.5 | -12.2 | 0.6 | -1.8 | .
COc1ccc(NC(=O)C/C(C)=N/NC(=O)c2ccncc2)c([N+](=O)[O-])c1 | -3.9 | -5.3 | 11.6 | 53.5* | -15.6 | -1.4 | -17.1
O=C1CSc2ccc(C(=O)N3CCCC(C(=O)N4CCCN(Cc5ccccc5)CC4)C3)cc2N1 (stereo not given) | . | . | . | . | 4.5 | . | .
Cc1ccc(-c2cc(-c3ccc(C)cc3O)[nH]n2)cc1 | 2.2 | -0.2 | 7.7 | -55.7 | 3.1 | -0.6 | .
CN(C)CCCNC(=O)c1ccc(Oc2ccccc2)cc1 | -1.4 | -5.9 | -2.2 | 87.9* | 3.6 | -0.5 | -12.0
SMILES | BJeLR viability | FBA Mtb inh | GDH-TPI inh | PrP UTR inh | PrPC surface inh | PfHsp40 rescue | PrP UTR cherry
Cc1[nH]n(-c2ccccc2)c(=O)c1C(=O)c1cccc(F)c1 | 7.5 | 1.3 | 1.6 | 61.7* | 3.2 | -1.0 | -20.8
Cc1ccc(NC(=O)c2cc3ccccc3oc2=N)cc1 | -1.4 | -1.8 | 2.6 | 67.5* | 3.8 | 1.5 | 38.6
CCCNC(=O)c1ccc2c(=O)c(O)c(-c3cccc(Br)c3)[nH]c2c1 | 4.6 | 1.8 | 6.8 | 56.0* | 7.6 | 182.2* | ?
COc1ccc(/C=C/C(=O)c2cc(F)ccc2OC(=O)c2ccccc2OC)cc1OC | 40.6 | -0.3 | 11.3 | 47.3 | 2.0 | 1.7 | ?
Clc1ccc(CSc2ncn(-c3ccccc3)n2)cc1 | 1.2 | -0.3 | -9.0 | -7.9 | 3.8 | 0.2 | .
CCCc1ccc(C(=O)O/N=C(\N)c2ccccn2)cc1 | -1.1 | 0.0 | -15.4 | 87.9* | 0.4 | -0.8 | 76.7*
Cn1nnc2cc(C(=O)NC3CCCCC3)ccc21 | 0.0 | 1.7 | -3.8 | 75.3* | -2.1 | -1.1 | 82.9*
Cc1ccnc(SCc2cc(=O)c(OC(=O)c3ccc(C#N)cc3)co2)n1 | . | . | . | . | -2.4 | . | .
COc1ccc(Nc2oc(-c3ccc(Cl)cc3)nc2C#N)cc1 | 15.5 | -1.9 | 28.3 | -120.1 | 9.1 | -0.9 | .
COc1ccc(OC)c(S(=O)(=O)N2Cc3ccccc3CC2C(=O)Nc2nccs2)c1 (stereo not given) | . | -2.0 | -2.9 | 68.7* | -1.1 | -0.5 | -32.6
C=CCNC(=S)N(C)[C@H]1C[C@H]2c3[nH]c4c(-c5ccccc5)cccc4c3CCN2C(=O)[C@H]1[C@H](C)O | . | . | . | . | -4.5 | . | .
Cc1cc(C(=O)COC(=O)c2ccccc2O)c(C)n1Cc1cccs1 | 7.6 | 0.7 | 4.3 | 90.9* | 1.5 | 0.6 | 80.0*
Cc1ccc(C(=O)O/N=C(\N)c2ccccc2)c(Cl)c1 | -5.5 | 0.9 | 1.5 | 56.2* | -10.0 | 0.0 | 54.7*
CCOc1cc(S(=O)(=O)N2CCN(S(=O)(=O)CC)CC2)c(OCC)cc1-n1cnnn1 | -6.6 | 9.2 | 1.2 | -12.2 | 6.4 | 1.5 | .
C#CCOC(=O)Nc1cc(C)n(-c2ccccc2)n1 | -11.3 | -2.2 | 7.2 | -12.6 | 7.9 | 0.9 | .
CCc1c(C)[nH]c2nc3ccccc3n2c1=O | 0.1 | 21.4 | 3.7 | -15.5 | -2.9 | -1.4 | .
Cc1ccc(/C([O-])=C(/C(=S)NCc2ccc3c(c2)OCO3)[n+]2ccc(N(C)C)cc2)c(C)c1 | -4.7 | 1.3 | 7.2 | 66.5* | 1.0 | -1.0 | -9.9
COc1cc2cc(c1Cl)N(C)C(=O)CC(OC(=O)C(C)N(C)C(C)=O)C1(C)OC1C(C)C1CC(O)(NC(=O)O1)C(OC)C=CC=C(C)C2 (stereo not given) | . | -0.6 | -6.0 | 52.7* | 9.8 | -1.2 | 92.3*
COc1ccccc1CCc1nnc(CCC(=O)N(C)Cc2cccc3ncccc23)o1 | -5.0 | 158.8* | -2.5 | 57.7* | -4.1 | 0.3 | -25.7
